# According to PubChem BioAssay:
# System: Human papillomavirus type 1a E7 protein (residues 1-88)
# Assay: HPV1a E7 small-molecule binders, primary screen, biochemical, small-molecule microarray, residues 1-88, 635 nm (AID 1129)
# Settings: small-molecule microarray binding, fluorescence 635 nm; higher = more signal
row,Compound,composite z-score
1,COc1cc(CO)ccc1OC(C)=O,0.741
2,COc1ccc(C#Cc2ccc3c(c2)[C@]2(C(=O)N3)[C@H](c3ccc(O)cc3)N3[C@H](c4ccccc4)[C@H](c4ccccc4)OC(=O)[C@H]3[C@@H]2C(=O)N2CCCCCCC2)cc1,1.22
3,CN1C=C(C(=O)OCCS(C)(=O)=O)C(C(=O)OCCS(C)(=O)=O)=CC(CCCO)=CC1C1CC1 (stereo unspecified),-0.202
4,COCCOC(=O)N1C(=O)[C@@]2(c3cc(C#CCC(C(=O)OC)C(=O)OC)ccc31)[C@H](c1ccc(O)cc1)N1[C@H](c3ccccc3)[C@H](c3ccccc3)OC(=O)[C@H]1[C@@H]2C(N)=O,1.23
5,COc1ccc(NN2C(C(O)c3ccc(OC)c(OCc4ccccc4)c3)C=CC3C(=O)N(C4CCCCC4)C(=O)C32)cc1 (stereo unspecified),1.21
6,CC(C)N1CC=CC23O[C@@H]4C=CCOC(=O)[C@@H]4[C@H]2C(=O)N(CCO)[C@@H]3C1=O (stereo partly specified),-0.586
7,O=C1c2ccccc2[C@@]2(Cc3ccccc3N(Cc3ccccc3)C2=O)[C@H](c2ccc(CO)cc2)N1C1CCCCC1,0.174
8,CO[C@H]1O[C@H](CO)[C@@H](OC(=O)Nc2ccc3c(c2)OCO3)[C@H](OC(=O)Nc2ccccc2)[C@H]1OC(=O)Nc1ccccc1,1.28
9,CC(C)C[C@@H]1NC(=O)[C@@H]2C[C@H](C(=O)NCCCCCC[N+](C)(C)C)[C@H](c3ccc(O)cc3)N2C1=O,0.922
10,N#Cc1ccc(NN2C(C(O)C3CCCCC3)C=CC3C(=O)N(c4ccccc4)C(=O)C32)cc1 (stereo unspecified),1.27
11,O=c1oc(-c2ccccc2)nc2cc(Br)ccc12,0.71
12,COC(=O)[C@@]1(Cc2ccc(OC)cc2)[C@H]2c3cc(C(=O)N(C)C)n(Cc4c(OC)[nH]cc(C)c4=O)c3C[C@H]2CN1C(=O)c1ccccc1,0.66
13,CC(C)NC(=O)[C@@H]1c2ccccc2C(=O)N(Cc2ccccc2)[C@H]1c1ccc(CO)cc1,0.482
14,O=C1C=CC(=O)[C@@H]2CC(COc3ccccc3)=C3[C@@H](CCc4ccccc4)OB(O)C[C@@H]3[C@H]12,0.273
15,C=CCC(OC(C)=O)[C@@H]1[C@@H](N(Cc2cccc3ccccc23)C(=O)c2cccc3ccccc23)c2cc(OCCCO)ccc2N1C(=O)c1ccc2ccccc2n1 (stereo partly specified),-0.0829
16,O=C1[C@]2(CO)C=C(Br)[C@@H](C[C@@H]2c2ccccc2)[C@@]12CO2,-0.769

row,Compound,composite z-score
1,COCC1=C2[C@@H](CCc3ccccc3)OB(O)C[C@@H]2[C@@H]2C(=O)N(Cc3ccccc3)C(=O)[C@@H]2C1,-0.147
2,CCOC(=O)C1=CC[C@@H](c2ccccc2)N(S(=O)(=O)c2ccc(C)cc2)[C@H]1C(=O)OCC,1.2
3,Cc1ccccc1C(O)C1C=CC2C(=O)N(C)C(=O)C2N1Nc1ccccc1 (stereo unspecified),1.16
4,C=CCC(OC(C)=O)[C@@H]1[C@@H](N(Cc2ccc(-c3ccccc3)cc2)C(=O)Cc2ccc(OC)cc2)c2cc(OCCCO)ccc2N1C(=O)c1ccc2ccccc2n1 (stereo partly specified),0.0656
5,CCN(CC)c1ccc(N2CC=CC34O[C@@H]5C=CCCOC(=O)C5[C@H]3C(=O)N(CCCCCO)[C@@H]4C2=O)cc1 (stereo partly specified),-0.513
6,C[C@]1(C(=O)NCc2ccccc2)c2ccccc2C(=O)N(Cc2ccc(OC(F)(F)F)cc2)[C@H]1c1ccc(CO)cc1,1.02
7,CC(=O)Nc1cc(Br)ccc1C(=O)O,0.747
8,COC(=O)C[C@H]1O[C@]2(C(=O)N(Cc3ccccc3)c3ccc(NC(C)=O)cc32)[C@@H](C)[C@@H]1[Si](C)(C)c1ccc(OC)cc1,0.822
9,COCCOC(=O)N1C(=O)[C@@]2(c3cc(C#CCC(C(=O)OC)C(=O)OC)ccc31)[C@H](C(=O)N1CCN(c3ncccn3)CC1)[C@H]1C(=O)O[C@H](c3ccccc3)[C@H](c3ccccc3)N1[C@@H]2c1ccc(OCCO)cc1,1.19
10,O=c1cccc(C=Cc2ccccc2)o1,-0.191
11,CCCCC(CC)C(O)C1C=CC2C(=O)N(c3ccccc3)C(=O)C2N1Nc1ccccc1 (stereo unspecified),1.19
12,COc1ccc([Si](C)(C)[C@@H]2[C@@H](CC(=O)N(CCO)Cc3ccccc3)O[C@]3(C(=O)N(C)c4ccccc43)[C@H]2C)cc1,1.17
13,CC(C)C[C@@H]1NC(=O)[C@H]2C[C@@H](C(=O)NCCCCCNC(=O)CS)[C@@H](c3cccc(OCCO)c3)N2C1=O,1.21
14,O=C(OCCF)C1=CCC(c2cccc(Cl)c2)O1 (stereo unspecified),0.628
15,O=C(O)[C@@]1(Cc2ccccc2)N=C(c2ccc(OCCCO)cc2)O[C@H]1c1ccccc1,-0.112
